# From PubChem BioAssay
# “And” between values parts separate entries of the source, which are not always exact repeats. Equal entries are not always repeated. Inconclusive results are not listed. The source made the active and inactive calls. Unless noted, no cut-off is given here; in the data, nearly all actives have AC50 up to about 26 µM.
# Experiments:
# [1] = growth inhibition of DIPG glioma cells, dose response, cell-based, SU-DIPG-XIII, MIPE5.0, CellTiter-Glo, qHTS (AID 1347064; cut-off not given, nearly all actives have AC50 up to about 23 µM;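 for AC50: cells exposed to compound for 48 hours before the viability read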); details: SU-DIPG-XIII viability, CellTiter-Glo ATP luminescence
# [2] = viability loss in pontine glioma line – cell-based, SU-DIPG-XXV, MIPE5.0, CellTiter-Glo, qHTS, dose response (AID 1347065); details: CellTiter-Glo ATP luminescence;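 note: cells exposed to compound for 48 hours before ATP readout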
# [3] = JHH-DIPG-1 glioma cell viability, MIPE5.0 library, CellTiter-Glo luminescence, qHTS (AID 1347067); details: JHH-DIPG-1 glioma viability, CellTiter-Glo ATP luminescence;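 note: cells exposed to compound for 48 hours before readout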
# [4] = SU-DIPG-XXV glioma cell viability, MIPE5.0 library, qHTS (AID 1347068; cut-off not given, nearly all actives have IC50 up to about 30 µM;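 for IC50: cells exposed to compound for 48 hours before viability readout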)
# [5] = SU-DIPG-VI glioma cell viability, MIPE4.0 library, CellTiter-Glo luminescence, qHTS (AID 1347066; cut-off not given, nearly all actives have AC50 up to about 30 µM;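 note: cells exposed to compound for 48 hours before readout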); details: CellTiter-Glo ATP luminescence
# [6] = sensitizers of A549 cells to miR-34 induction, primary screen, imaging, A549 dox-inducible miR-34, nuclei and caspase counts (AID 1347080;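 active = compounds whose cell count with miR-34 switched on is under 0.7 times the count with it off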); details: A549 miR-34 inducible, Hoechst nuclei count, 48 h
# [7] = survival rescue of mitochondrial mutant cells in low glucose, primary screen, MELAS cybrids, Rieske KO mouse fibroblasts, CellTiter-Glo (AID 1508586;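 active = mean z-score across replicates of 1.96 or higher in either the MELAS or the Rieske mutant cell line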;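 note: z relative to plate mean and SD of compound and empty wells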)
# [8] = viability rescue of complex I mutant cybrids, primary screen, cell-based, galactose medium, ATP luminescence (AID 1645843;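 active = z-score of at least 1.8 in each of two replicates, scored against plate mean and spread of sample wells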;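 note: positive z means more ATP and so rescue of galactose-driven cybrid death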); details: complex I mutant cybrid cells, 72 h, stronger effect = higher value
# [9] = stronger effect = lower value, cell number ratio, induced over uninduced
# [10] = measured here: relative caspase fold change +Dox/-Dox
# [11] = measured here: total cells with miR-34 induction, stronger effect = lower value
# [12] = measured here: total cells without miR-34 induction
# [13] = MELAS cybrid survival, CellTiter-Glo 48 h, stronger effect = higher value
# [14] = Rieske KO mouse fibroblast survival, CellTiter-Glo 72 h
smiles,measurement,setting,value
Cc1ccc(-n2c(C)cc(-c3nnc4n3CCCCC4)c2C)cc1,AC50,[1],14.8 µM (active)
same,AC50,[2],20.9 µM (active)
same,AC50,[3],18.6 µM (active)
COCCCc1sc(-c2ccccc2)nc1C(=O)Nc1ccccc1-c1nc2cc(CN3CCCC3)cnc2s1,AC50,[1],9.1 µM (active)
same,AC50,[2],12.9 µM (active)
COc1ncc(Nc2ncc([C@H](C)N3CCN(S(C)(=O)=O)CC3)cc2-c2nc(C)nc(N)n2)cc1F,AC50,[1],0.525 µM (active)
same,AC50,[2],0.105 µM (active)
same,AC50,[3],1.18 µM (active)
CN(C)c1cc(NC(=O)CNC(C)(C)C)c(O)c2c1C[C@H]1C[C@H]3[C@H](N(C)C)C(=O)C(C(N)=O)=C(O)[C@]3(O)C(=O)C1=C2O,outcome,[1],inactive
same,outcome,[2],inactive
same,outcome,[3],inactive
COC1(c2sc3c(N4CCOCC4)nc(-c4cnc(N)nc4)nc3c2C)COC1,AC50,[1],0.661 µM (active)
same,AC50,[2],0.132 µM (active)
same,AC50,[3],0.525 µM (active)
same,IC50,[4],1.18 µM (active)
N#Cc1ccc(-c2c(-c3ncn[nH]3)sc(N3CCOCC3)c2C#N)c(F)c1,AC50,[1],5.9 µM (active)
same,AC50,[2],1.48 µM (active)
same,AC50,[3],10.5 µM (active)
same,IC50,[4],4.68 µM (active)
C=Cc1cc(O)cc2nc(-c3ccc(O)c(F)c3)oc12,outcome,[1],inactive
same,outcome,[2],inactive
same,outcome,[3],inactive
same,outcome,[4],inactive
COc1ccc(-n2cnc3cc(C(=O)N4CCCCC4)ccc32)cc1,outcome,[1],inactive
same,outcome,[2],inactive
same,outcome,[3],inactive
same,outcome,[4],inactive
Cc1ccc(S(=O)(=O)Nc2cc(C(F)(F)F)ccc2C(=O)Nc2nc(-c3ccccc3)cs2)cc1,AC50,[1],4.17 µM (active)
same,AC50,[2],3.72 µM (active)
same,AC50,[3],3.32 µM (active)
same,IC50,[4],4.68 µM (active)
CC1(C(=O)O)CCC2(C)CCC3(C)C(=CC(=O)C4C5(C)CCC(OC6OC(C(=O)O)C(O)C(O)C6OC6OC(C(=O)O)C(O)C(O)C6O)C(C)(C)C5CCC43C)C2C1 (configuration not stated),outcome,[1],inactive
same,outcome,[2],inactive
same,outcome,[3],inactive
same,outcome,[4],inactive
O=C(NO)c1cnc(NC2(c3ccccc3)CC2)nc1,AC50,[1],3.32 µM (active)
same,AC50,[2],2.95 µM (active)
same,AC50,[3],2.95 µM (active)
O=C(NC[C@H](O)CN1CCc2ccccc2C1)c1ccnc(NC2CCC2)c1,outcome,[1],inactive
same,outcome,[2],inactive
same,AC50,[3],23.5 µM (active)
same,outcome,[4],inactive
CC(C)n1c(=O)cc(N[C@@H](C)c2ccccc2)[nH]c1=O,AC50,[1],9.34 µM (active)
same,AC50,[2],10.5 µM (active)
same,AC50,[3],14.8 µM (active)
same,outcome,[4],inactive
CCS(=O)(=O)Nc1ccc(Oc2ccc(F)cc2F)c(-c2cn(C)c(=O)c3[nH]ccc23)c1,AC50,[1],0.105 µM (active)
same,AC50,[2],2.95 µM (active)
same,AC50,[3],4.68 µM (active)
CCCCOC(=O)NS(=O)(=O)c1sc(CC(C)C)cc1-c1ccc(Cn2ccnc2)cc1,outcome,[1],inactive
same,AC50,[2],20.9 µM (active)
same,AC50,[3],20.9 µM (active)
same,outcome,[4],inactive
CCNCCc1ccc(CN(CC)c2cc(OC)ccc2[C@@H]2CCc3cc(O)ccc3C2)cc1,AC50,[1],7.42 µM (active)
same,AC50,[2],8.33 µM (active)
same,AC50,[3],5.25 µM (active)
same,IC50,[4],3.32 µM (active)
O=C(Cc1cccc(OC(F)(F)F)c1)Nc1ccc(CCCCc2nnc(NC(=O)Cc3ccccn3)s2)nn1,AC50,[1],13.2 µM (active)
same,AC50,[2],14.8 µM (active)
same,AC50,[3],20.9 µM (active)
same,outcome,[4],inactive
COc1cccc(-c2ccc(NC(=O)C3=C(C(=O)O)CCC3)c(F)c2)c1,outcome,[1],inactive
same,outcome,[2],inactive
same,outcome,[4],inactive
Nc1nc2c(c(=O)[nH]1)N1CN(c3ccc(C(=O)N[C@@H](CCC(=O)O)C(=O)O)cc3)CC1CN2 (some centres not stated),outcome,[1],inactive
same,outcome,[3],inactive
Cn1cc(-c2cnc3ccc4ccc(CS(=O)(=O)NCc5ccccn5)cc4c(=O)c3c2)cn1,outcome,[1],inactive
same,outcome,[2],inactive
same,outcome,[4],inactive
COc1cccc([C@@H](C)NCCCc2ccccc2Cl)c1,outcome,[1],inactive
same,outcome,[5],inactive
same,outcome,[3],inactive
same,outcome,[4],inactive
CN(C)Cc1cccc(N=C(c2ccccc2)c2c(O)[nH]c3cc(C(=O)N(C)C)ccc23)c1,outcome,[1],inactive
same,outcome,[5],inactive
same,IC50,[4],18.6 µM (active)
same,fold change,[6]; [9],0.785 (inactive)
same,fold change,[6]; [10],1.01
same,cell count,[6]; [11],3180
same,cell count,[6]; [12],4050
same,z-score,[7]; [13],-0.347 (inactive)
same,z-score,[7]; [14],0.635
CN(Cc1ccccc1)C(=O)c1ccc(S(=O)(=O)Nc2ccccc2)cc1,outcome,[1],inactive
same,outcome,[3],inactive
same,outcome,[4],inactive
Cc1nnc(C(C)C)n1C1CC2CCC(C1)N2CCC(NC(=O)C1CCC(F)(F)CC1)c1ccccc1 (configuration not stated),outcome,[1],inactive
same,outcome,[2],inactive
same,outcome,[3],inactive
same,outcome,[4],inactive
same,fold change,[6]; [9],0.913 (inactive) and 0.876 (inactive)
same,fold change,[6]; [10],0.655 and 0.632
same,cell count,[6]; [11],8280 and 7990
same,cell count,[6]; [12],9060 and 9120
same,z-score,[7]; [13],0.322 (inactive) and -0.218 (inactive)
same,z-score,[7]; [14],-0.412 and -0.846
same,z-score,[8],0.505 (inactive)
C[C@H]1CNCCCN1S(=O)(=O)c1cccc2cncc(F)c12,outcome,[1],inactive
same,outcome,[3],inactive
same,outcome,[4],inactive
CC1(N)CCN(c2cnc(-c3cccc(Cl)c3Cl)c(N)n2)CC1,outcome,[1],inactive
same,outcome,[3],inactive
same,outcome,[4],inactive
Oc1ccc(C2CCN(c3ccnc4ccccc34)CC2)cc1O,AC50,[1],16.6 µM (active)
same,AC50,[3],20.9 µM (active)
Cc1c(Cl)cccc1S(=O)(=O)Nc1nc(CCN2CCOCC2=O)cs1,outcome,[1],inactive
same,outcome,[2],inactive
same,outcome,[4],inactive
COC(=O)N[C@@H](C)CNc1nccc(-c2cn(C(C)C)nc2-c2cc(Cl)cc(NS(C)(=O)=O)c2F)n1,outcome,[1],inactive
same,AC50,[2],1.48 µM (active)
same,outcome,[4],inactive
c1cn2cc(-c3ccc4cn[nH]c4c3)nc(Nc3ccc(N4CCOCC4)cc3)c2n1,AC50,[1],11.8 µM (active)
same,AC50,[2],6.61 µM (active)
same,AC50,[3],14.8 µM (active)
same,outcome,[4],inactive
same,fold change,[6]; [9],0.776 (inactive)
same,fold change,[6]; [10],0.455
same,cell count,[6]; [11],4570
same,cell count,[6]; [12],5880
same,z-score,[7]; [13],1.34 (inactive)
same,z-score,[7]; [14],0.233
Cc1nc2ccc(C(=O)N3CCC4(CC3)CC(=O)c3c(cnn3C(C)C)C4)cc2[nH]1,outcome,[1],inactive
same,outcome,[3],inactive
